This is part of a sample that, as a whole, favours compounds with a hit. Of some 83,000 tested, about 20% had one in any assay.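 How to read the values: 0–100, growth inhibition (40 = 60% inhibited); 0, no net growth; -100 to 0, cell death (-40 = 40% of starting cells died; -100 = all dead).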 Unmarked numbers belong to inactive results. Activity calls are given as the source filed them.

The record followed here is PubChem BioAssay (NCI).

This assay concerns U251 CNS. Put plainly: NCI-60 one-dose screen, 48 h (100 = growth as untreated, 0 = no growth, -100 = all killed). Conditions: 10 µM unless noted. On the procedure: Growth inhibition of the U251 human tumor cell line is measured as a screen for anti-cancer activity. Cells are grown in 96 well plates and exposed to the test compound for 48 hours. Compounds are tested at a single concentration, which is 10^-5 M for most compounds. The reported endpoint is percent growth (GI% or GIPRCNT), where numbers from 0 - 100% represent growth inhibition, and numbers from -100% - 0 represent cell death. For example, a value of 40 represents 60% growth inhibition. A value of 0 means no net growth occurred over the course of the experiment. A value of -40 indicates 40% of cells at the beginning of the experiment died by the end of the experiment. A value of -100 means all cells are dead at the end of the experiment.
NCI-60 Human Tumor Cell Lines Screen was performed using the standard one-dose NCI protocol, which is described in more detail at https://dtp.cancer.gov/discovery_development/nci-60/default.htm.
Compounds with GIPRCNT values below 10 were considered active. Activity score was based on GIPRCNT using the following formula: […]
Score is 0 for GIPRCNT values of 100 or above, 50 for GIPRCNT values of 0, and 100 for GIPRCNT values of -100.
Turning to `NC(N)=Nc1ccc(Oc2cccc(Oc3ccc(Cl)c(C(F)(F)F)c3)c2)cn1`, the growth was -82.2% (active). Turning to `COc1ccc([C@@H]2c3[nH]c4ccccc4c3C[C@H]3C(=O)N(C4CCN(CC5CCCCC5)CC4)CC(=O)N23)c(OC)c1`, the growth was 72.4%. Next, `CC(=O)C1=C(C)NC(NNC(N)=S)=NC1c1ccccc1` (stereo not given): 106%; `CC/C(=C/c1cc(OC)ccc1O)c1ccc2cc(OC)ccc2[o+]1`: 66.5%. Next, `C=CC(=O)N1CCC=C(c2cc3c(N[C@H](C)c4ccccc4)ncnc3[nH]2)C1`: 84.2%; `CCC(CC)N1C(=O)/C(=c2\sc3n(c2=O)NC2C(N=3)N(CC)C(=O)N2CC)c2ccccc21` (stereo not given): 58.9%. For `N#Cc1c(NC(=O)c2cccc(C(F)(F)F)c2F)sc2c1CCC(=O)C2`, the growth is 0.119% (active). Next, `CC(=O)c1cc(C(=O)N2c3ccccc3Sc3ccccc32)n2ccc3ccccc3c12`: 37.8%; `COc1cc(OC)cc(C(=O)Nc2sc3c(c2C(N)=O)CCC(=O)C3)c1`: 10.3%.

Take `Cc1ccc(CSc2nc(-c3ccc(Cl)cc3)c(C#N)c(N3CCOCC3)n2)cc1`: the growth was 96.7%. As to `O=C(Cn1c(-c2ccccc2)nc2cc(Cl)c(Cl)cc21)N=Nc1c(O)[nH]c2ccc(Cl)cc12`, the growth is 93.8%. Take `Nc1nc(Nc2ccccc2SSc2ccccc2Nc2nc(N)nc(-c3ccccc3)n2)nc(-c2ccccc2)n1`: the growth was -22.7% (active). Next, `CN1CCN(c2ccc(/C=N/n3cnc4oc(-c5ccccc5)cc4c3=N)cc2)CC1`: 100%. For `Clc1ccc(N/N=c2/oc3ccccc3cc2-c2cc3ccccc3[nH]2)cc1`, the growth was 80.2%.

As to `C#CCOC(=O)[C@@H]1CCCN1CC#C`, the growth is 81.4%. In the case of `COc1cc(-c2nc(SCCC(C)C)nc(NNC(=O)c3ccncc3)c2C#N)cc(OC)c1OC`, the growth is 79.7%. In the case of `c1n[nH]cc1-c1nc2ccc3[nH]ncc3c2c2c1CCCC2` it was 30.1%. Turning to `COc1ccc(C(=O)Nc2ncc(Cc3ccccc3Cl)s2)cc1`, the growth was 14.6%. In the case of `CNC(=O)c1c(NC(=O)c2ccccc2C(F)(F)F)sc2c1CCC(=O)C2` it was 24.8%; in that of `O=C(O)c1cn(C2CC2)c2cc(N3CCN(C(=O)CN4C(=O)CSC4=O)CC3)c(F)cc2c1=O`, 115%; in that of `NS(=O)(=O)c1ccc(Nc2nc(SCC(=O)c3ccc(Cl)cc3)nc3c2CCCC3)cc1`, 51.3%. Next, `Clc1nc2ccccc2nc1-c1nnc(C2CCCCC2)o1`: 97.9%; `CC(c1ccccc1)N1CSc2nc3ncncc3n2C1` (stereo not given): 70.6%. In the case of `CCN1CCN(Cc2cn(-c3ccc(S(N)(=O)=O)cc3)nn2)CC1` it was 109%; in that of `CCNC(=O)N1CCc2cc(OC)c(OCCc3ccc(OC)c(N)c3)cc2C1c1cc(C)c(C)cc1C` (stereo not given), 28.4%. `N#Cc1ccccc1Cn1c2nc(=N)c3ccccc3c-2nc2ccccc21`: the growth is 70.4%. For the compound `C=C(C=O)[C@@H]1CC[C@]2(C)[C@H](CC=C3[C@H]4[C@@H](C)[C@H](C)CC[C@]4(C(=O)OC)CC[C@]32C)[C@@]1(C)CCC#N`, the growth was 5.57% (active).

With `COc1c(N2CC3CCCNC3C2)c(F)cc2c(=O)c(C(=O)N/N=C/c3ccc(Br)cc3)cn(C3CC3)c12` (stereo not given), the growth was 86.9%.

Regarding `CNc1ncc2cc(-c3ccc(-c4ncccc4F)cc3Cl)c(=O)n(CC3OCC(N)CO3)c2n1` (stereo not given), the growth was 51.8%. In the case of `Cn1ccnc1C(=O)/C=C/c1ccc(CNC(=O)c2c(F)c(F)c(F)c(F)c2F)cc1` it was 45.6%; in that of `CC1=NC2=NN3C(=NN2C(c2ccccc2)=C1)N=NC(c1ccc(Br)cc1)=C3c1ccc(Br)cc1`, 103%; in that of `Cc1cc(C(NC(=O)CCCCCNc2cccc3c2C(=O)N(C2CCC(=O)NC2=O)C3=O)c2ccc3c(c2)OC(F)(F)O3)c(O)c2ncccc12` (stereo not given), 33.6%. For `CN1CCN(Cc2ccc(NC(=O)c3cncc(C#Cc4cnc5ccc(N6CCN(C)CC6)nn45)c3)cc2C(F)(F)F)CC1`, the growth was -96.7% (active). On to `COc1cc(Cn2cc3c(c2)-c2onc(CN4CCCC4)c2CC3)cc(OC)c1OC`, for which the growth was 96.8%. With `C[C@@H]1C[C@H]2C(=O)O[C@@H](C)C(NC(=O)[C@H](Cc3cc(F)cc(F)c3)NC(=O)Nc3ccc(Cl)cc3F)C(=O)N3CCC[C@H]3C(=O)N3CCCC[C@H]3C(=O)N[C@@H](CO)C(=O)N2C1` (stereo not given in full), the growth was 30%. On to `N=c1c2cc(-c3ccccc3)oc2ncn1/N=C/c1ccc(Cl)cc1`, for which the growth was 66.4%. On to `CC(C)(O)c1cncc(-c2ccc3ncnc(NCc4ccccc4)c3c2)c1`, for which the growth is 109%. Turning to `COc1cc(-c2nnc(SCc3ccc(O)c4ncccc34)n2-c2ccccc2)cc(OC)c1OC`, the growth is 4.28% (active).

Take `CCc1nn2c(C)cc(C)nc2c1Cc1ccc(/C=C/CN2CCN(CCOCCOCCN3CCN(C/C=C/c4ccc(Cc5c(CC)nn6c(C)cc(C)nc56)cc4)CC3)CC2)cc1`: the growth is -47% (active). Consider `CCOc1ccccc1NC1=C(Cl)C(=O)c2nc(C)ccc2C1=O`, for which the growth is 37.9%.
